# Source: PubChem BioAssay (National Center for Advancing Translational Sciences (NCATS))
# Rows were chosen to be rich in hits. Some 19% of all compounds tested hit in one or more screens of this group.
# HT1080NT lethal: kills 2HG-producing HT-1080-NT fibrosarcoma cells; Potency, µM (titrated, usually from 46.1 µM), without a hit: at the highest dose activity, negative = less viability, actives largely listed as cytotoxic; AID 686970; HT-1080-NT fibrosarcoma viability, CellTiter-Glo ATP luminescence, 48 h; hit rate 1.6% among 360,000;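 also: NT is the 2HG producing partner of a matched IDH1 knockdown line; 0% = DMSO-treated cells and -100% = media-only wells without cells; nearly all actives have a fitted effect of over 55% in size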
#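 Viability by CellTiter-Glo luminescence after 48 h compound exposure at 37C of HT-1080-NT cells (750/well, RPMI, 5% FBS). % activity scaled between DMSO wells and medium-only wells, then curve-fitted and categorized by curve class.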
# HT1080 IDH1KD tx: HT-1080 IDH1 knockdown cell toxicity (counter line) | HT-1080 IDH1 knockdown viability, ATP luminescence, 48 h | Potency, µM (series often up to 46.1 µM), inactives show at the top dose activity, negative = toxicity, actives largely listed as cytotoxic | hit rate 2% among 360,000 | AID 686971;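 also: 0% = DMSO wells and -100% = cell-free medium wells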
#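 In this qHTS, HT-1080 cells depleted of IDH1 are exposed for 48 h at 37 °C to compound titrations. Toxicity is scored from CellTiter-Glo luminescence, with DMSO as full viability and medium alone as none.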
# KB-3-1 cytotox: kills parental KB-3-1 adenocarcinoma cells; KB-3-1 viability, CellTiter-Glo ATP luminescence, 72 h; Potency, µM (doses to about 46.1 µM), most hits filed as cytotoxic; hit rate 1.4% among 400,000; AID 1347075; also: nearly all actives have a fitted effect of over 60% in size
#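 KB-3-1 cells, DMEM (no phenol red) + 10% FBS; compound by pin transfer, 72 h, 37 °C. Readout: CellTiter-Glo luminescence after 10 min. Data normalized, curve-fitted.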
# TDP1 cell noCPT: qHTS for Inhibitors of human tyrosyl-DNA phosphodiesterase 1 (TDP1): qHTS in cells in absence of CPT | Potency, µM (titrated, usually from 46.2 µM), for the others: at the top dose activity change, negative = growth inhibition, usual class: inhibitors | hit rate 15% among 420,000 | DT40 Tdp1-/- hTDP1 cells, no CPT, ATP luminescence, 48 h | AID 686978, 2013; also: nearly all actives have a fitted effect of over 55% in size
#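 Chicken DT40 Tdp1-/- cells complemented with human TDP1, screened without camptothecin (DMSO vehicle only), 400 cells/well. Compounds pin-transferred, cells incubated at 37 °C for at least 48 hr. Growth read as ATP-dependent luminescence (CellTiter-Glo, 30 min at RT).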
# DT40 TDP1 CPT: growth inhibition of DT40 Tdp1-/-;hTDP1 cells with camptothecin (screen for TDP1 inhibitors); chicken DT40 Tdp1-/-;hTDP1 cells + 20 nM CPT, ATP luminescence, 48 h; Potency, µM (highest dose often 46.2 µM), without a hit: at the top dose activity change, negative = growth inhibition, actives largely listed as inhibitors; hit rate 12% among 420,000; AID 686979; also: nearly all actives have a fitted effect of over 55% in size
#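 Chicken DT40 Tdp1-/- cells stably complemented with human TDP1 were seeded at 400 cells/well in medium containing 20 nM camptothecin, exposed to pin-transferred compounds, and grown at 37 °C for at least 48 hr. Viability was read as ATP luminescence.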
# KB-V1 MDR tox: kills drug-selected multidrug resistant KB-V1 cells | hit rate 3.4% among 400,000 | Potency, µM (titrated, usually from 46.1 µM), usual class: cytotoxic | KB-V1 MDR cells viability, CellTiter-Glo, 72 h; also: nearly all actives have a fitted effect of over 60% in size
#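 KB-V1 MDR subline cells in DMEM (phenol-red free, 10% FBS) exposed to compounds in qHTS concentration series for 72 h at 37 degrees C. Viability read by CellTiter-Glo luminescence; concentration-effect curves fitted after normalization and correction.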
# * hit, by the source's call; i = inactive; u = inconclusive; x = no result shown; [ ] = another dose, or the depositor's remark. Calls follow the shape of the dose curve; as a rule, active = well fitted curve in the direction sought with a large enough effect; inconclusive = small, poorly fitted or top-dose-only effect, or another doubt; inactive = no such curve, though single readings can be large; an effect the other way counts as inactive or inconclusive. Unless noted, % is scaled to controls: 0 for no effect and ±100 for the full control effect; potency is read from the fitted curve at half-maximal effect.
SMILES,HT1080NT lethal,HT1080 IDH1KD tx,KB-3-1 cytotox,TDP1 cell noCPT,DT40 TDP1 CPT,KB-V1 MDR tox
CN1c2ccc(Cl)cc2-c2nc(SCC(=O)NCc3ccccc3)ncc2S1(=O)=O,x,x,i,u,u,i
O=C(NNC(=O)c1csc(-c2cccs2)n1)c1ccc(Cl)cc1,-29.3%,u,i,u,u,i
CCOC(=O)N1CCN(C(=O)c2ccc(N(Cc3ccccc3)S(C)(=O)=O)cc2)CC1,-1.6%,4.3%,i,5.0%,-20.6%,16.4µM*
CCCCOc1ccc(N(CC(=O)NCc2ccccc2)C(=O)c2csnn2)cc1,-3.5%,-15.7%,i,16.4µM*,u,u
CCOc1cc(-c2nc(-c3ccc(OC)cc3)no2)cc(OCC)c1OCC,9.7%,12.9%,i,-18.2%,-15.7%,i
COc1ccc(OC)c(C2NC(=O)NC(C)=C2C(=O)Nc2cc(C)cc(C)c2)c1 (stereo not drawn),x,x,i,-11.2%,-2.8%,u
CNCC(=O)NCC(=O)N[C@@H](Cc1ccccc1)C(=O)N[C@@H](CC(C)C)C(=O)O,x,x,x,-14.9%[4.12 µM],-16.8%[4.12 µM],x
CCC(=O)Nc1cccc(-c2ccc(N3CCC(C)CC3)nn2)c1,-0.1%,-5.3%,u,23.1µM*,u,i
COc1ccc(-c2cc(C(=O)N3CCN(c4ncccn4)CC3)c3ccccc3n2)cc1,0.5%,-3.4%,i,u,u,u
Cc1c(/C=N/NC(=O)c2cccs2)c2ccccc2n1Cc1ccccc1Cl,-4.8%,-19.8%,u,20.6µM*,16.4µM*,u
Cc1ccc(-c2nnc(SCc3ccccc3)o2)cc1,x,x,x,-19.6%,-15.7%,x
CNC(=O)C1CCC(Cn2c(=O)c3sccc3n(CC(=O)Nc3ccccc3)c2=O)CC1 (stereo not drawn),x,x,i,-23.4%,0.9%,u
CCCNC(=O)CCCCn1c(=S)[nH]c2c([nH]c3ccc(OC)cc32)c1=O,-0.9%,3.6%,i,5.8µM*,5.8µM*,i
O=C(Nc1ccccc1N1CCN(C(=O)c2ccc(Cl)cc2)CC1)c1cc2ccccc2o1,-7.1%,-3.6%,i,u,25.9µM*,i
CCCCC(=O)N(C)c1c(CC)nc2c(OCc3ccccc3C)cccn12,-25.0%,-20.0%,i,29.1µM*,29.1µM*,u
CCOc1ccc(S(=O)(=O)Nc2cccc(OC)c2)cc1,u,10µM*,i,u,u,u
CCOc1ccc(NC(=O)CSc2nnc(CNC(=O)C34CC5CC(CC(C5)C3)C4)n2CC)cc1,x,x,i,u,u,i
COc1ccccc1CN(C)CC(=O)Nc1cccc(S(=O)(=O)N2CCCC2)c1,-1.0%,0.2%,i,23.1µM*,u,u
COc1ccc(NC(C)=O)cc1NC(=O)C1CCN(C(=O)Nc2ccccc2)CC1,-0.5%,-8.3%,i,4.3%,10.2%,i
CC(C)CCNC(=O)COC(=O)/C=C/c1ccc2ccccc2n1,u,1.0%,i,u,u,i
CN(CC(=O)Nc1sc2c(c1C#N)CCCCC2)Cc1nc2ccccc2c(=O)[nH]1,-7.0%,-15.8%,i,18.4µM*,u,16.4µM*
CC1(C(=O)N2CCCCC2)CCN1C(=O)C1(c2ccccc2)CC1 (stereo not drawn),u,16.1%,i,-6.5%,0.5%,i
O=C(CSCc1ccc(Cl)cc1)Nc1cc([N+](=O)[O-])ccc1O,u,u,i,18.4µM*,u,i
